Our source for the growth inhibition, inhibition and outcome values is PubChem BioAssay.

The nature of assay [1]: antimalarial activity against Dd2 strain (AID 2302;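 active means growth inhibition above 50% at the single 2 µM test dose, taken to imply half-maximal potency below 2 µM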;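 further: 0% = DMSO untreated growth and 100% = chloroquine plus artemisinin killed control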). The following applies: P. falciparum Dd2 in RBCs, LDH growth readout, 72 h; at 2 µM; hits give high values.
Assay [2] is described as follows: human hepatoma cell viability loss – ATP luminescence, cytotoxicity control for P. falciparum antimalarial project, primary screen (AID 2303;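 active means inhibition above 50%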;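 further: 0% = DMSO wells and 100% = digitonin-killed cells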). The conditions noted are these: HepG2 viability, 24-48 h, at 10 µM, hits give high values.
The target of assay [3] is L-lactate dehydrogenase (Plasmodium falciparum (isolate CDC / Honduras)) (UniProt Q27743). The assay is described as follows: PfLDH activity inhibition – cell lysate, 3D7 strain, counter-screen for P. falciparum growth inhibition project (AID 2304).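 Further: 0% = vehicle and 100% = reference inhibitor.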 The following applies: P. falciparum 3D7 crude extract, LDH APAD/NBT absorbance; at 2 µM; hits give high values. On the technique in general: A counterscreen serves to expose hits that act by an unwanted route or on another target.
L-lactate dehydrogenase (Plasmodium falciparum (isolate CDC / Honduras)), sequence (Q27743 whole entry, looked up): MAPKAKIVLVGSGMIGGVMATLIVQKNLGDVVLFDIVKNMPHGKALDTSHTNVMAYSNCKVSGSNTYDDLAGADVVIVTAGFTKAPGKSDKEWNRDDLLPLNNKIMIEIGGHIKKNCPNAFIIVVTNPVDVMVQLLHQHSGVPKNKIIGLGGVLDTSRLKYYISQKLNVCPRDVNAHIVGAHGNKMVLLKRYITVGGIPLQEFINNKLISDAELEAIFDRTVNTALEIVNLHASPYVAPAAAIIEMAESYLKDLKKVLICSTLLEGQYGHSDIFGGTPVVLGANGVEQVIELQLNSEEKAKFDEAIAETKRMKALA

Assay [4] is described as follows: inhibition of 3D7 malaria parasite growth – strain 3D7 (AID 2306).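 Further: 0% = DMSO wells and 100% = chloroquine plus artemisinin control wells.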 The conditions noted are these: P. falciparum 3D7 erythrocytic growth, LDH absorbance, 72 h; at 2 µM; hits give high values.
Assay [5] has as its target Calcium-dependent protein kinase 1 (Plasmodium falciparum (isolate 3D7)) (UniProt P62344). The assay is described as follows: PfCDPK1 kinase inhibitors, biochemical, TCAMS library (AID 1159585; cut-off not given, nearly all actives have IC50 up to about 0.98 µM;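 further: inhibitors leave more ATP so luminescence rises with inhibition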). The conditions noted are these: recombinant PfCDPK1, Kinase-Glo ATP depletion luminescence.
Assay [6] deals with Plasmodium falciparum protein kinase 6 (PK6, PF3D7_1337100) (UniProt Q8IDW1). Nature of the assay: PfPK6 kinase inhibitors, biochemical, TCAMS library (AID 1159586). The following applies: recombinant PfPK6, Kinase-Glo ATP depletion luminescence. On the technique in general: Kinase-Glo reads ATP consumption through a luciferase reaction.
Plasmodium falciparum protein kinase 6 (PK6, PF3D7_1337100), sequence (Q8IDW1 1-305): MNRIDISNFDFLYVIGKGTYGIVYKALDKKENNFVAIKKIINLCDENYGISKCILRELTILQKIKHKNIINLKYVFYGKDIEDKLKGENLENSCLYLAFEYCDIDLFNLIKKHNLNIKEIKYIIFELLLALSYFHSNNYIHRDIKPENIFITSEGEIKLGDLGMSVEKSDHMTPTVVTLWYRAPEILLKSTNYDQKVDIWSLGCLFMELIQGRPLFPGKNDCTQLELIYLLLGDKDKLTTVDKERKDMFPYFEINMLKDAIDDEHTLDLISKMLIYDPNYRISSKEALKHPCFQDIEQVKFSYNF
Assay [7] addresses Protein kinase 7 (PK7), Plasmodium falciparum 3D7 (PF3D7_0213400) (UniProt Q7YTF7). Nature of the assay: inhibition of Plasmodium PK7 catalytic activity – biochemical, TCAMS antimalarial set, Kinase-Glo luminescence (AID 1159587). The conditions noted are these: recombinant PfPK7, Kinase-Glo ATP depletion luminescence.
Assay [8] concerns the target Calcium-dependent protein kinase 4 (Plasmodium falciparum (isolate 3D7)) (UniProt Q8IBS5). Nature of the assay: PfCDPK4 kinase inhibitors, biochemical, TCAMS library (AID 1159588; cut-off not given, nearly all actives have IC50 up to about 0.91 µM). The conditions noted are these: recombinant PfCDPK4, Kinase-Glo ATP depletion luminescence.

Unmarked numbers belong to inactive results. For part of these data: Results with a measured potency or affinity are listed apart. Active and inactive are the calls of the source. Unless noted, how the calls were made is not given here.

Calcium-dependent protein kinase 1 (Plasmodium falciparum (isolate 3D7)), sequence (P62344 whole entry, looked up): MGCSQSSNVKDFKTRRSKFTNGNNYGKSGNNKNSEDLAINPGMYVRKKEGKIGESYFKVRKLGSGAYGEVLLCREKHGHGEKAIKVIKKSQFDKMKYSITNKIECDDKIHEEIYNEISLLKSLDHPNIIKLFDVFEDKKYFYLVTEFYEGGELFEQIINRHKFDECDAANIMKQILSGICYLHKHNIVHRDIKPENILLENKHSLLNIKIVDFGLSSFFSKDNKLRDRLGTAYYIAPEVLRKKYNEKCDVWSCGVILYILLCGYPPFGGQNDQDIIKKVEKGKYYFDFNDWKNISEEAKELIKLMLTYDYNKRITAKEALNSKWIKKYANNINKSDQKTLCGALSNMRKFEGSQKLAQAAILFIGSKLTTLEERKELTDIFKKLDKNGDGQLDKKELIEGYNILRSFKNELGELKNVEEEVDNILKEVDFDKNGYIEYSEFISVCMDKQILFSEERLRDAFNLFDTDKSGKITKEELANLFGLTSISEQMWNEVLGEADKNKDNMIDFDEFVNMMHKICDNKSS
Calcium-dependent protein kinase 4 (Plasmodium falciparum (isolate 3D7)), sequence (Q8IBS5 whole entry, looked up): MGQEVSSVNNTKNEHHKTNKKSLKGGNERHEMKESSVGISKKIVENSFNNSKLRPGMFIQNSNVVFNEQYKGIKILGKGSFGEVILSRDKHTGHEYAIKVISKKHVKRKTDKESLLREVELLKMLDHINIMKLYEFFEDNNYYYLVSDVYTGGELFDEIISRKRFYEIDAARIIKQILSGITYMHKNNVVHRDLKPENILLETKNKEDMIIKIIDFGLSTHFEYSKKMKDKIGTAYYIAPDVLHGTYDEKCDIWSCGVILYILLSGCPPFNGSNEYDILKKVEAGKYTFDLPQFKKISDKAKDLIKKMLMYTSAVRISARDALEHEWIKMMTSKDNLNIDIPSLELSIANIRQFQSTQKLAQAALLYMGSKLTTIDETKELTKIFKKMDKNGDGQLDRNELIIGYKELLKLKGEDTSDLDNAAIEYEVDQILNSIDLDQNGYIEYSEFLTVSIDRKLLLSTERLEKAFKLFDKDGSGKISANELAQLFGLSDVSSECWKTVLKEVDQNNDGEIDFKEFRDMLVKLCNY
Protein kinase 7 (PK7), Plasmodium falciparum 3D7 (PF3D7_0213400), sequence (Q7YTF7 1-343): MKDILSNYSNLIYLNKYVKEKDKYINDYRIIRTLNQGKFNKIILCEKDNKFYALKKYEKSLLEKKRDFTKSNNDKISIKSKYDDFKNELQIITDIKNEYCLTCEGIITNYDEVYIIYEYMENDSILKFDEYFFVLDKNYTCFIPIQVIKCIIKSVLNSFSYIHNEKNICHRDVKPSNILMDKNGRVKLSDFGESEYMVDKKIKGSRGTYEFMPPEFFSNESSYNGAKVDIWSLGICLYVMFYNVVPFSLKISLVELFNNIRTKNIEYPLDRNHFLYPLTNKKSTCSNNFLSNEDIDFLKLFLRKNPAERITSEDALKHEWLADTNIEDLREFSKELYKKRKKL

For `OCC1CCN(Cc2cccc(-c3cccc(-c4nc5ccc(C(F)(F)F)cc5[nH]4)c3)c2)CC1`, the results for the growth inhibition in assay [1] and in assay [4] were 101% (active) and 102% (active), respectively. For the same molecule, the inhibition (usually the drop in the measured response relative to a control, in per cent) was 24% in assay [2] and -3% in assay [3]. Besides, the outcome in assay [5], in assay [6], in assay [7] and in assay [8] was inactive.

On to `CC1CN(Cc2ccc(-c3cccc(-c4nc5ccc(F)cc5[nH]4)c3)cc2)CC(C)O1` (stereo not drawn), for which the growth inhibition in assay [1] is 20%; in assay [4] it was 93% (active). Further, the inhibition in assay [2] was 28%; in assay [3], -3%. Further, the outcome in assay [5], in assay [6], in assay [7] and in assay [8] was inactive.

With `CCCCCCN1CCCN(Cc2cccc(C(=O)Nc3ccc(C(C)(C)C)cc3)c2)CC1`, the figures for the growth inhibition in assay [1] and in assay [4] were 23% and 93% (active), respectively. The inhibition was 41% in assay [2] and 0% in assay [3]. The result in assay [5], in assay [6], in assay [7] and in assay [8] was inactive.

For `Clc1ccc(-n2cnc3c(Nc4ccc(Oc5ccccc5)cc4)ncnc32)cc1Cl`, the growth inhibition in assay [1] is 65% (active); in assay [4] it was 99% (active). Further, the figures for the inhibition in assay [2] and in assay [3] were 4% and 0%, respectively. Besides, the result in assay [5], in assay [6], in assay [7] and in assay [8] was inactive.

With `CNC(=O)c1cnc(Nc2ccc(N3CCN(C)CC3)cc2)nc1Nc1cccc(OC)c1`, the growth inhibition in assay [1] is 101% (active); in assay [4], 100% (active). The inhibition is 19% in assay [2] and 5% in assay [3]. The result in assay [5], in assay [6], in assay [7] and in assay [8] was inactive.

`CCCCCCCNCc1c(O)ccc2c(CNCCCCCCC)c(O)ccc12`: the growth inhibition in assay [1] was 99% (active); in assay [4], 100% (active). The inhibition in assay [2] is 29%; in assay [3], -3%. For the same molecule, the result in assay [5], in assay [6], in assay [7] and in assay [8] was inactive.

With `Cc1ccc2nc(-c3ccccc3Nc3ccnc4cc(-c5nccs5)ccc34)[nH]c2c1`, the results for the growth inhibition in assay [1] and in assay [4] were 100% (active) and 101% (active), respectively. Further, the figures for the inhibition in assay [2] and in assay [3] were 40% and -5%, respectively. Further, the outcome in assay [5], in assay [6], in assay [7] and in assay [8] was inactive.

Regarding `O=C(Nc1cc(Cl)cc(Cl)c1)c1cc(Cl)c(=O)n(Cc2cccc(Cl)c2)c1`, the growth inhibition in assay [1] is 62% (active); in assay [4], 100% (active). For the same molecule, the inhibition is 8% in assay [2] and 2% in assay [3]. Also, the outcome in assay [5], in assay [6], in assay [7] and in assay [8] was inactive.

As to `O=C(/C=C/c1ccc(Cl)c(Cl)c1)NCCCCCN1CCC(NC(=O)Nc2ccc3c(c2)OCO3)CC1`, the growth inhibition is 5% in assay [1] and 103% (active) in assay [4]. Further, the inhibition is 12% in assay [2] and 6% in assay [3]. Also, the result in assay [5], in assay [6], in assay [7] and in assay [8] was inactive.

In the case of `CCCCCNc1nc(Nc2ccccc2C)nc2ccccc12`, the growth inhibition in assay [1] is 30%; in assay [4], 100% (active). Besides, the inhibition is 5% in assay [2] and -7% in assay [3]. Besides, the outcome in assay [5], in assay [6], in assay [7] and in assay [8] was inactive.

As to `CC(C)c1ccc(NC(=O)c2ccc(NCCCN(C)Cc3ccccc3)c([N+](=O)[O-])c2)cc1`, the figures for the growth inhibition in assay [1] and in assay [4] were 35% and 101% (active), respectively. In addition, the inhibition was 21% in assay [2] and -2% in assay [3]. Further, the result in assay [5], in assay [6], in assay [7] and in assay [8] was inactive.

Turning to `COc1ccc(C(=O)Nc2ccc(Nc3nc(C)cc(N(C)C)n3)cc2)c(OC)c1`, the growth inhibition is 72% (active) in assay [1] and 100% (active) in assay [4]. In addition, the values for the inhibition in assay [2] and in assay [3] were 34% and 0%, respectively. The outcome in assay [5], in assay [6], in assay [7] and in assay [8] was inactive.

Take `Cc1cc(C)cc(OCC(O)CN(Cc2cc(Cl)cc(Cl)c2)C(=O)Nc2ccccc2Cl)c1` (stereo not drawn): the growth inhibition in assay [1] is 37%; in assay [4] it was 93% (active). Besides, the inhibition in assay [2] was -1%; in assay [3], 2%. Besides, the outcome in assay [5], in assay [6], in assay [7] and in assay [8] was inactive.

For the molecule `O=C(NC(=O)c1ccccc1O)c1ccccc1O`, the results for the growth inhibition in assay [1] and in assay [4] were 79% (active) and 97% (active), respectively. Also, the inhibition in assay [2] was -5%; in assay [3], -2%. The outcome in assay [5], in assay [6], in assay [7] and in assay [8] was inactive.

For `CS(=O)(=O)c1ccc(CCNCc2ccc(-c3ccc(CN(C(=O)C4CC(=O)c5ccccc54)C4Cc5ccccc5C4)cc3)nc2)cc1` (stereo not drawn), the growth inhibition in assay [1] is 21%; in assay [4] it was 90% (active). For the same molecule, the values for the inhibition in assay [2] and in assay [3] were 5% and -7%, respectively. For the same molecule, the outcome in assay [5], in assay [6], in assay [7] and in assay [8] was inactive.

For `COc1cccc(CC(=O)N2CCC(n3c(C)nc4ccc(C)cc43)CC2)c1`, the growth inhibition in assay [1] was 99% (active); in assay [4], 100% (active). Besides, the results for the inhibition in assay [2] and in assay [3] were 1% and -2%, respectively. For the same molecule, the result in assay [5], in assay [6], in assay [7] and in assay [8] was inactive.

For `COc1ccc2cc(-c3nc(-c4c(Cl)cccc4Cl)[nH]c3-c3ccnc(NCCC4CCCN4C)c3)ccc2c1` (stereo not drawn), the growth inhibition in assay [1] is 82% (active); in assay [4], 100% (active). Also, the inhibition is 11% in assay [2] and 2% in assay [3]. Moreover, the outcome in assay [5], in assay [6], in assay [7] and in assay [8] was inactive.

For the molecule `COc1ccc(C2CC(c3cccs3)=NN2C(=O)CNc2cccc(C#N)c2)cc1OC` (stereo not drawn), the growth inhibition in assay [1] was 35%; in assay [4] it was 87% (active). Also, the values for the inhibition in assay [2] and in assay [3] were 8% and -4%, respectively. Moreover, the outcome in assay [5], in assay [6], in assay [7] and in assay [8] was inactive.

In the case of `O=C(CCNc1ccnc(NCCc2ccc(F)cc2)n1)Nc1ccccc1`, the growth inhibition in assay [1] is 10%; in assay [4], 95% (active). The inhibition in assay [2] was 9%; in assay [3], -4%. The outcome in assay [5], in assay [6], in assay [7] and in assay [8] was inactive.

Consider `Cn1cncc1-c1ccc2c(-c3ccsc3)cnc(N)c2c1`, for which the growth inhibition in assay [1] was 72% (active); in assay [4], 97% (active). In addition, the values for the inhibition in assay [2] and in assay [3] were 41% and -3%, respectively. Also, the result in assay [5], in assay [6], in assay [7] and in assay [8] was inactive.

Consider `O=S(=O)(NCCN1CCCC1)c1ccc(-c2ccc(CNC3Cc4ccccc4C3)cc2)cc1`, for which the growth inhibition was 91% (active) in assay [1] and 99% (active) in assay [4]. The figures for the inhibition in assay [2] and in assay [3] were 61% (active) and 5%, respectively. Further, the outcome in assay [5], in assay [6], in assay [7] and in assay [8] was inactive.
